The nature of assay [1]: NCI Yeast Anticancer Drug Screen. Data for the rad50 strain (AID 155).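 Also: 0% = growth of vehicle-only cultures of the same strain.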 The conditions noted are these: S. cerevisiae rad50 strain growth inhibition; at 50.0 µM; hits give high values. The gist of the method: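 Inhibition values express reduced yeast growth in compound-treated cultures relative to vehicle-treated controls.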
The nature of assay [2]: NCI Yeast Anticancer Drug Screen. Data for the mec2-1 strain (AID 157). The conditions noted are these: S. cerevisiae mec2-1 strain, at 50.0 µM, hits give high values. The procedure, abridged: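 Each compound was tested on mec2-1 yeast, a strain altered in DNA damage repair or cell cycle control. Growth inhibition is reported relative to vehicle.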
Assay [3] in a line: NCI Yeast Anticancer Drug Screen. Data for the sgs1 mgt1 strain (AID 161).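 Also: 0% = growth of cultures given vehicle only.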 The conditions noted are these: S. cerevisiae sgs1 mgt1 strain, at 50.0 µM, hits give high values. The gist of the method: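 Genetically altered yeast, compound exposure, growth inhibition relative to vehicle.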
A short description of assay [4]: NCI Yeast Anticancer Drug Screen. Data for the cln2 rad14 strain (AID 165).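 Also: 0% = growth equal to vehicle treated cultures.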 The conditions noted are these: S. cerevisiae cln2 rad14 strain, at 50.0 µM, hits give high values. The procedure, abridged:
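Test compounds were added to cln2 rad14 yeast cultures; inhibition of growth was then determined by comparison with vehicle treatment.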

Assay [5] in a line: NCI Yeast Anticancer Drug Screen. Data for the bub3 strain (AID 167). As to conditions: S. cerevisiae bub3 mutant strain, at 50.0 µM, hits give high values. The gist of the method:
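Steps: expose the mutant yeast strain to compound; grow alongside vehicle-treated cultures; measure growth; express inhibition against the vehicle cultures.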

Assay [6] can be described thus: NCI Yeast Anticancer Drug Screen. Data for the mlh1 rad18 strain (AID 175). As to conditions: S. cerevisiae mlh1 rad18 strain growth inhibition; at 50.0 µM; hits give high values. The gist of the method:
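Inhibition values reflect reduced growth of mutant yeast versus vehicle-treated controls following compound exposure; the mutations affect DNA damage repair.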

The panel holds about 79,000 compounds, 15% with a hit somewhere; the sample as a whole holds those more often. Unmarked numbers belong to inactive results. Activity calls are given as the source filed them. Rule as the data show it: active = growth inhibition above about 70%; inactive = the rest.

For the compound `CCOC(=O)C1=C(NC(C)(C)C)OCC1=O`, the growth inhibition was -10.7% in assay [1]; -17.9% in assay [2]; -2.2% in assay [3]; 3.1% in assay [4]; -16.6% in assay [5]; 16.1% in assay [6].

`CC1OC(OC2C(OC3C[C@@]4(C)C(C[C@H](O)[C@H]5[C@H](C6(C)CCC(C(C)(C)O)O6)CCC54C)[C@]4(C)CC[C@@H](O)C(C)(C)C34)OC(CO)C(O)C2O)C(O)C(O)C1O` (stereo not given in full) (tested in a mixture with another compound): the growth inhibition is -7.6% in assay [1]; -20.1% in assay [2]; -3.45% in assay [3]; -26.7% in assay [4]; -8.5% in assay [5]; -72.5% in assay [6].

In the case of `O=C=Nc1ccccc1[N+](=O)[O-]`, the growth inhibition is -4.25% in assay [1]; -28% in assay [2]; -15.8% in assay [3]; -65.5% in assay [4]; -0.55% in assay [5]; -9.2% in assay [6].

Regarding `CCCCCOc1ccc2ccccc2c1`, the growth inhibition in assay [1] was -23.5%; in assay [2] it was -27.8%; in assay [3] it was -18.6%; in assay [4] it was -20.9%; in assay [5], 10.2%; in assay [6], 7.15%.

With `COc1ccc(Cc2c(O)ccc3ccccc23)cc1`, the growth inhibition was 98.6% (active) in assay [1]; 99.4% (active) in assay [2]; 99% (active) in assay [3]; 95.8% (active) in assay [4]; 98.3% (active) in assay [5]; 99.2% (active) in assay [6].

As to `CCN(CCNc1cc(OC)cc2cccnc12)CC(C)C`, the growth inhibition in assay [1] is 22.8%; in assay [2], 9.65%; in assay [3], 1.8%; in assay [4], 13.8%; in assay [5] it was 6.85%; in assay [6], 17%.

On to `Nc1[nH]c(=S)[nH]c(=O)c1N=O`, for which the growth inhibition in assay [1] was -2.75%; in assay [2], -2.55%; in assay [3], -5.75%; in assay [4], -14.7%; in assay [5], -4.1%; in assay [6], 3.95%.

In the case of `CNC(=O)OCc1c(COC(=O)NC)c(-c2ccsc2)n2c1CCC2`, the growth inhibition is 17.5% in assay [1]; 13.6% in assay [2]; 37.1% in assay [3]; -5.6% in assay [4]; -22.4% in assay [5]; 8.25% in assay [6].

For the compound `CCCC(C)C1CCC(=O)CC1` (stereo not given), the growth inhibition in assay [1] is 5.85%; in assay [2], 0.3%; in assay [3], 0.75%; in assay [4], -4.3%; in assay [5] it was 1.95%; in assay [6], -0.2%.

`NCc1cnccn1`: the growth inhibition in assay [1] was -7.05%; in assay [2], 10.6%; in assay [3], -4.65%; in assay [4] it was 8.45%; in assay [5], 1.1%; in assay [6], -1.85%.

As to `CC(=O)NNc1nc(C)c(C(/C=C/c2ccc([N+](=O)[O-])cc2)=N/NC(N)=S)s1`, the growth inhibition is -8.6% in assay [1]; -2.25% in assay [2]; -10% in assay [3]; -12.4% in assay [4]; -7.2% in assay [5]; 6.7% in assay [6].

`C=CCNC(=S)N1CC(C)C(=O)Nc2ccccc21` (stereo not given): the growth inhibition in assay [1] was -26.1%; in assay [2], -18.2%; in assay [3], -29.9%; in assay [4], 6.6%; in assay [5], 11.3%; in assay [6], -14.4%.

Turning to `Clc1cccc(-c2nc3cccc4c3n2Cc2ncccc2-4)c1`, the growth inhibition in assay [1] was -47.8%; in assay [2], -37%; in assay [3] it was -42.5%; in assay [4] it was -9.4%; in assay [5], 0.65%; in assay [6] it was -44.4%.

For `O=C(O)CCc1cccc2c(=O)cc(-c3ccccc3)oc12`, the growth inhibition in assay [1] was -10.3%; in assay [2], -1.7%; in assay [3], 0.8%; in assay [4], 30.9%; in assay [5], 8.35%; in assay [6], 3.35%.

As to `C=CCC(C(=C)C)(C(=O)OCC)C(=O)OCC`, the growth inhibition is -23.4% in assay [1]; -24.6% in assay [2]; -32.6% in assay [3]; -6.8% in assay [4]; -25.4% in assay [5]; -31.9% in assay [6].

As for `CCOC(=O)C(=[N+]=[N-])C(=O)CN1C(=O)c2ccccc2C1=O`, the growth inhibition is -21.6% in assay [1]; -7% in assay [2]; -31.5% in assay [3]; -7.7% in assay [4]; 5.9% in assay [5]; -15.9% in assay [6].

For the compound `CC1OC(c2ccccc2)=CC(OCc2ccccc2)[C@H]1OCc1ccccc1` (stereo not given in full), the growth inhibition in assay [1] is -18.9%; in assay [2], -23.6%; in assay [3], -19%; in assay [4] it was -50.8%; in assay [5], -33%; in assay [6], 2.95%.

`CCCCCCCC[N+](C)(C)CC#CC[N+](C)(C)CCCCCCCC`: the growth inhibition in assay [1] is 46.2%; in assay [2], -14.3%; in assay [3] it was 13.9%; in assay [4] it was -1.65%; in assay [5] it was 11.1%; in assay [6], 44.1%.

In the case of `COc1ccc(C(=O)C(C(=O)CCC(=O)Nc2ccc(Cl)c(Cl)c2)c2ccc(OC)cc2)cc1` (stereo not given), the growth inhibition is -9.65% in assay [1]; 1.7% in assay [2]; -11.3% in assay [3]; -8.6% in assay [4]; 18.6% in assay [5]; -17.9% in assay [6].

Turning to `N/C(=N\S(=O)(=O)c1cc(C(F)(F)F)cc(C(F)(F)F)c1)c1ccncc1`, the growth inhibition was 4.95% in assay [1]; 11.2% in assay [2]; 23.9% in assay [3]; 1.3% in assay [4]; 19.6% in assay [5]; 24.7% in assay [6].

The values are drawn from PubChem BioAssay (NCI).
